Results published in PMC4336329 (PLoS ONE, 2015).
The campaign covered roughly 310,000 compounds. About 14,000 (4.5%) showed an effect of 50% or more. Effects have a minus sign here. The sample as a whole holds a higher share of strong results than the screen did.

Molecular target: human ether-à-go-go-related gene (hERG) potassium channel (human, UniProt Q12809)
Test: primary screen, population patch clamp on CHO cells stably expressing hERG; higher = less effect of the substance
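Note: peak tail current of the secondary pulse compared with the same well before compound.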

Chain of human ether-à-go-go-related gene (hERG) potassium channel (Q12809 whole entry, looked up): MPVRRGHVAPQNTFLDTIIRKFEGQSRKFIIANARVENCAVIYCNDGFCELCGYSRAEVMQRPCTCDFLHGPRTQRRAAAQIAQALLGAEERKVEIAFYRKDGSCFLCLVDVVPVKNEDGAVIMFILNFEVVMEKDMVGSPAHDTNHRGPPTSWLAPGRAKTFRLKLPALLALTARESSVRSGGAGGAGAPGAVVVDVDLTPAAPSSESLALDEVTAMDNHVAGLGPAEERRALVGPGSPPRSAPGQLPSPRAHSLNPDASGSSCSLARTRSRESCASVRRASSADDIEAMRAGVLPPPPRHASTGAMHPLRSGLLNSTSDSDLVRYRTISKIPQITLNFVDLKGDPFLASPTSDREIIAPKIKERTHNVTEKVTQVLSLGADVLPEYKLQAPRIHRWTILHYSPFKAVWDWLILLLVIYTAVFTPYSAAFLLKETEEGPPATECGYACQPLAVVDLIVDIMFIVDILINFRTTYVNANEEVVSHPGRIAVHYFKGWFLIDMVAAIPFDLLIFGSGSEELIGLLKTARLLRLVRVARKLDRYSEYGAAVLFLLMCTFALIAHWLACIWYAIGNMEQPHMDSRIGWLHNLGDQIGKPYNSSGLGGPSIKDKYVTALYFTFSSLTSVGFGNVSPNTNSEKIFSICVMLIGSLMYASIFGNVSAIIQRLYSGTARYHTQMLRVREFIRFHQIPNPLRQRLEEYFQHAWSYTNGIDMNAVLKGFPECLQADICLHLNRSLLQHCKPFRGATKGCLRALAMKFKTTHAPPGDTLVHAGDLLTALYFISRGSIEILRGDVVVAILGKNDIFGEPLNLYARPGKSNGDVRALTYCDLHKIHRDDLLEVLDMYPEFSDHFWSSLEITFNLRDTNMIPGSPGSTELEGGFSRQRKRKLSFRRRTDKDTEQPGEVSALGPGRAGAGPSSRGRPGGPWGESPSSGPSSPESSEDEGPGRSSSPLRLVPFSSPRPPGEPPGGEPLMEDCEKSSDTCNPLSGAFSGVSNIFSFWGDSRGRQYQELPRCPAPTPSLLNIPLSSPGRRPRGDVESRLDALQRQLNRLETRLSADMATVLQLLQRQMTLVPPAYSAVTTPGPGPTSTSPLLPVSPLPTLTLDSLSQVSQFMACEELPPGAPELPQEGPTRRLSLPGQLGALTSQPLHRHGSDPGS

Structure (SMILES)	hERG current change (%, negative = inhibition) at 10uM [%]
Cn1c(SCC(=O)O)nnc1-c1cccc(NC(=O)c2cccc3ccccc23)c1	7.15
CCCCN(C)CCC(=O)Nc1ccc2c(c1)CCC2.Cl	-7.46
COc1cc(OC)c(-c2sc(Nc3ccccc3)n[n+]2-c2ccc(F)cc2)cc1OC.[Cl-]	-0.831
O=C1CC2(CCCCC2)Oc2ccc(OCC(=O)N3CCOCC3)cc21	3.3
Cl.FC(F)(F)c1ccc(CN2CCNCC2)cc1	0.155
Cc1ccc(CN(CC(=O)NCc2ccc3c(c2)OCO3)C(=O)c2csnn2)cc1	-50.5
Fc1ccc(-c2oncc2-c2nnnn2-c2ccccc2)cc1F	-15.4
CCOC(=O)c1c(-c2ccccc2)csc1NC(=O)CCN1CCOCC1.O=C(O)C(=O)O	-33.2
CCc1cc2cc(C(=O)Nc3ccc(F)cc3)sc2s1	3.32
CN(C)/C=C1\SC(=S)N(c2ccc(Br)cc2)C1=O	-4.75
O=C(Nc1cccc(Cl)c1)Nc1cnccn1	29.1
Cc1ccc(S(=O)(=O)Nc2cccc(C(=O)NCC3CCCO3)c2)cc1F (stereo not drawn)	2.12
O=c1c2sccc2nc(SCc2ccc([N+](=O)[O-])cc2)n1Cc1ccccn1	-61.6
COc1cccc(-c2nc(CS(=O)(=O)CC(=O)NC3CC3)c(C)o2)c1	16.1
COc1ccc(S(=O)(=O)NCC2CCCN(Cc3ccc(O)cc3)C2)cc1 (stereo not drawn)	-59.2
CCNc1nn2ccccc2c1/C=C(\C#N)C(=O)OCC	-4.06
Cc1cccc(NC(=O)C(C)n2cc([N+](=O)[O-])cn2)n1 (stereo not drawn)	-7.48
CCN(C(=O)COC(=O)c1cccnc1Nc1ccccc1F)C1CCS(=O)(=O)C1 (stereo not drawn)	-9.99
CCNc1ccc(C2(O)C(=O)c3ccccc3C2=O)cc1	12.6
O=C1NN(c2cccc(Br)c2)C(=O)/C1=C/c1ccc(-c2cc([N+](=O)[O-])ccc2O)o1	-9.65
CCOC(=O)Cc1csc(NC(=O)CCNS(=O)(=O)c2ccc3c(c2)CCC(=O)N3)n1	9.62
CCCCN(CCCC)CC(O)CN(c1cc([N+](=O)[O-])ccc1OC)S(=O)(=O)c1ccccc1 (stereo not drawn)	-67
O=C(COC(=O)c1cc(-c2ccccc2Cl)nc2ccccc12)Nc1ncc(C(F)(F)F)cc1Cl	-10.9
O=C(Nc1ccccc1-c1ccccc1)NC1CC2CCCC(C1)N2Cc1ccc(F)cc1 (stereo not drawn)	-66.4
Cl.O=C(CN1CCN(c2cccc(C(F)(F)F)c2)CC1)Nc1cccc(C(F)(F)F)c1	-1.14
Cc1cc(C(=O)OCC(=O)NCc2ccc3c(c2)OCO3)c2ccccc2n1	-27.5
O=C(/C=C/c1ccccc1)N1CCC(N2CCC(C(=O)N3CCOCC3)CC2)CC1	-23.4
